Source: PubChem BioAssay
Shown are actives, neighbours in structure and some others; about 6.1% of the full set was active somewhere.
ERG-DNA inh: inhibitors of human ERG Ets domain-DNA interaction; Potency, µM (top dose mostly 76.9 µM), hits mostly inhibitors; fluorescence polarization, His-ERG Ets domain / labelled DNA; 0.028% of 370,000 active; AID 624246; active = well fitted inhibition curve with a large enough effect in the polarisation, with a control signal flat; inconclusive = small, poorly fitted or top-dose-only effect, or effect the other way, or a change in a side signal; inactive = no such curve, though single readings can be large or run the other way; the % refers to the polarisation;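 also: polarization taken with two DNA probes labelled with fluorescein and Texas red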
Target sequence (P11308 whole entry, looked up, the tested form may be a part): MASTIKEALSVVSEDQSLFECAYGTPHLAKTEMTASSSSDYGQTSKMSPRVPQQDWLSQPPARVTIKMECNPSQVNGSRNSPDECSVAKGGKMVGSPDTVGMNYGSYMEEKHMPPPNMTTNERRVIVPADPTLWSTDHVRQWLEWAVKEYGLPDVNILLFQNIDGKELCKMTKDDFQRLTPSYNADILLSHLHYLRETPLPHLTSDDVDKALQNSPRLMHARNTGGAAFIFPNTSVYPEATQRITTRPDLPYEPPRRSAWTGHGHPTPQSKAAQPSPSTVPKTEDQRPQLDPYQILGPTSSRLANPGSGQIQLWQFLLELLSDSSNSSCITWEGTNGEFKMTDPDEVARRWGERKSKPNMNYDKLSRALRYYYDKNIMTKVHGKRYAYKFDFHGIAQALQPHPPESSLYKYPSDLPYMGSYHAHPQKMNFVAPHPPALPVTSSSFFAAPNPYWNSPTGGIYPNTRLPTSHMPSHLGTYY
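His-tagged ERG Ets domain (1 uM in the protein solution; 300mM KCl, 50mM Tris-HCl, 1mM EDTA, 1mM DTT, pH 7.5) received compound, then a probe mix of 5 nM fluorescein-DNA and 100nM Texas-615-DNA. Fluorescence polarization was read for both dyes.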
D1 potentiator: human D1 dopamine receptor positive modulation. P21728. HEK293 TREx D1 cells, calcium flux, dopamine EC20 potentiation. potentiation, % at 10 µM. 0.036% of 360,000 active. AID 504651; in the data active = potentiation above about 30%
D1 antag: human D1 dopamine receptor antagonism | AID 504652 | HEK293 TREx D1 cells, calcium flux, dopamine EC80; hits give low values | P21728 | 3.2% of 360,000 active | activity change, negative = inhibition, % at 10 µM; in the data active = activity change below about -30%
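HEK293 T-REx cells expressing inducible, force-coupled D1 receptor; no-wash Ca dye, 30–90 min RT. Cmpd → 180 s read at 1 Hz → EC80 DA → 180 s read.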
D3 antag: antagonists of human D3 dopamine receptor | P35462 | D3R cells, DiscoveRx beta-arrestin luminescence, antagonist mode; hits give low values | max response, negative = inhibition, % | 2.5% of 360,000 active | AID 652054; in the data active = max response below about -50%; inconclusive = no clear call, values can overlap the other calls
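Cells plated overnight at 1500 cells/well, then exposed to library compounds with dopamine controls for 90 minutes at 37 degrees C. DiscoveRx reagent added for 30–60 minutes at room temperature; luminescence read, quantitative HTS format.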
D1 ag: agonists of human D1 dopamine receptor | P21728 | HEK293 T-REx D1 cells, calcium flux, agonist mode | activation, % at 2 µM | 1% of 360,000 active | AID 504660; in the data active = activation above about 30%
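Agonism was scored from calcium flux recorded over 180 s (1 read/s) after pintool compound addition, following a 10-cycle baseline. Cells were inducible force-coupled HEK293 TREx D1, plated overnight at 30 C and loaded with no-wash calcium dye.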
D3 ag: D3 dopamine receptor (human) agonism | P35462 | D3R DiscoveRx beta-arrestin cells, luminescence, 90 min | max activation, % | 0.58% of 410,000 active; in the data active = max activation above about 30%
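Agonist mode: compounds and dopamine controls were applied to plated cells for 90 min at 37 degrees C after an overnight attachment at 1500 cells/well. Luminescent read-out followed 30 - 60 minutes at room temperature with DiscoveRx detection reagent.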
Hits are given with their value; - = inactive; ? = inconclusive; . = no result given; ! = repeats disagree.

SMILES	ERG-DNA inh	D1 potentiator	D1 antag	D3 antag	D1 ag	D3 ag
N#Cc1ccc(S(=O)(=O)N2CCN(Cc3cccs3)CC2)cc1	-	-	-64	-	-	-
CC(C)N=c1scc(-c2ccco2)n1/N=C/c1ccc(O)c(O)c1	-	-	-	-	-	-
CSCC[C@@H](C(=O)NCCCCCCCCCCC(=O)N1CCNCC1)n1cc(CCO)nn1	-	-	-35.6	-	-	-
Cc1c(Cl)cccc1NC(=O)CCCCCN1C(=O)CCC1=O	-	-	-	-	-	-
CC1=C(C(=O)NCc2ccccc2)C(c2cccnc2)n2ncnc2N1 (stereo not given)	-	-	-	-	-	-
CSC1=NSC2=NC(=O)/C(=C/c3coc4ccccc4c3=O)C(=N)N12	-	-	-	-	275	-
O=[N+]([O-])c1ccc(NNC(=S)Nc2ccccc2)cc1	-	-	-	-93	-	-
CC(=O)Nc1cccc(O)c1	-	-	.	-	-	82.6!
O=C(NS(=O)(=O)c1ccc2c(c1)OCCO2)c1ccccc1	-	-	-	-85.2	-	-
CCOC(=O)c1cnn(-c2ncnc3sc(C)c(C)c23)c1N	-	-	-	-	-	-
CCOc1ccccc1/C=C/C(=O)c1ccc(Cl)cc1	-	-	-32	-	-	-
CCOc1ccc(S(=O)(=O)N2CCCCC2)c(C)c1C	-	-	-	-	-	-
O=C(C1=C(O)C(=O)N(CCN2CCOCC2)C1c1cccc([N+](=O)[O-])c1)c1cccs1 (stereo not given)	-	-	-	?	-	-
CCCCNCc1cc2ccccc2o1	-	-	-	-51	-	-
OC(COc1ccc(Br)cc1)CN1CCN(c2ccccc2)CC1 (stereo not given)	-	-	-46.3	-51.5	-	-
c1ccc(-c2nnc(SCCC3OCCCO3)o2)cc1	-	.	.	-	.	103
O=C(CCCc1ccccc1)NCc1ccc2c(c1)OCO2	-	-	-	-	-	-
OC(CN1CCN(c2ccccc2)CC1)c1ccc2c(c1)CCN2 (stereo not given)	-	-	-	-	-	44
CCCCNS(=O)(=O)CCNCCc1ccccc1	-	.	.	-	.	-
Cc1nonc1C(=O)N/N=C/c1cccc(O)c1	.	-	-42.7	-	-	-
Cc1ccc(S(=O)(=O)Nc2cccc3c2CCCC3)cc1	-	-	-32	-	-	-
NC(=O)NC(=O)CN1C(=O)NC2(CCOc3ccccc32)C1=O (stereo not given)	-	-	-	-	-	-
CCOC(=O)Cn1c(C2CC(=O)N(c3ccc(C)cc3)C2)nc2ccccc21 (stereo not given)	-	-	-46	.	-	-
O=[N+]([O-])c1ccc(NC(=S)NCCc2ccccc2)cc1	-	-	-37	-	-	-
CC(=O)N1c2ccc(S(=O)(=O)N3CCC(C(=O)Nc4cccc(C(F)(F)F)c4)CC3)cc2CC1C (stereo not given)	-	-	-34	-	-	-
SMILES	ERG-DNA inh	D1 potentiator	D1 antag	D3 antag	D1 ag	D3 ag
Cc1ccc2nc(N(CCN(C)C)C(=O)c3ccc4ccccc4c3)sc2c1	-	-	-	-	-	-
COc1ccc(S(=O)(=O)N(C)C[C@H]2OCCCC[C@@H](C)Oc3ccc(N(C)C)cc3C(=O)N([C@H](C)CO)C[C@@H]2C)cc1	.	.	.	-	.	-
Cc1ccnc(NC(=O)c2ccccc2NC(=O)c2ccccc2)c1	-	-	-	-	-	-
CC(C)(C)NC(=O)C1c2ccccc2Oc2ccccc21	-	-	-	-	-	-
S=C(Nc1ccc2nsnc2c1)NC1CCCCC1	.	-	-	-	46	-
CC(C)(C)n1nnnc1C(c1cc2ccccc2o1)N1CCCC1 (stereo not given)	.	.	.	-	.	-
CCN1C(=O)[C@@H]2[C@@H](c3ccc(-c4ccc(F)cc4)c(OC)c3)N3CCCC[C@@]3(C(=O)OC)[C@@H]2C1=O	-	-	-	-	-	33
COc1cccc(-c2nc(C(=O)NCCCN3CCOCC3)cc3c2[nH]c2ccccc23)c1	-	-	-	-	-	-
COc1ccc(CN2C(=O)C(CC(=O)NCCCN(C)C)CC(C(=O)N3CCOCC3)=C2C)cc1 (stereo not given)	.	.	.	-	.	-
C/C(CC(=O)Nc1cccc(Cl)c1Cl)=N\NC(=O)C(=O)N1CCCC1	-	-	-	-	-	-
Cc1cc2cc(CN(Cc3cccs3)C(=S)NCC3CCCO3)c(=O)[nH]c2cc1C (stereo not given)	-	-	-	-	-	-
CCOc1ccc(C2NC(=O)Cc3cc(OC)c(OC)cc32)cc1 (stereo not given)	-	-	-	-	-	-
N#Cc1cccc(C(c2nnnn2C2CCCC2)N2CCCCCC2)c1 (stereo not given)	-	-	-	-54	-	-
CCOC(=O)c1c(NC(=O)CSc2cn(CCNC(=O)c3ccc(OC)cc3)c3ccccc23)sc2c1CCCC2	-	-	-	.	-	-
COC(=O)c1ccc(C)c(NS(=O)(=O)c2ccc(NC(C)=O)cc2)c1	-	-	-	-55	-	-
CC(CCc1ccc(O)cc1)NC(c1ccccc1)c1ccc(Cl)cc1 (stereo not given)	-	-	-	-	-	-
O=C(CSc1nccn1-c1ccc(F)cc1)Nc1ccc(OC(F)(F)F)cc1	-	-	-76	.	-	-
CCCCNC(=S)NNC(=O)c1csc(C(C)C)c1	-	-	-45.3	-	-	-
Cc1ccc(C(OCC(O)CNCc2ccc(F)cc2)c2ccccc2)cc1 (stereo not given)	-	31.4	-	-	66.5	-
Cc1c(N/N=C(\C#N)C(=O)c2ccc(Cl)cc2)c(=O)n(-c2ccccc2)n1C	-	-	-	-80	-	-
CCc1nc(NCc2ccc3c(c2)OCO3)c2oc3ccccc3c2n1	-	-	-	-66	-	-
Cc1ccc(S(=O)(=O)C2CS(=O)(=O)CC2O)cc1 (stereo not given)	.	-	-	-	-	-
Cc1ccc(S(=O)(=O)C(CNC(=O)c2ccc(F)c(F)c2)c2ccco2)cc1 (stereo not given)	-	-	.	.	-	-
O=C1NC(c2ccc(Cl)cc2Cl)Oc2ccccc21 (stereo not given)	-	-	-	-	-	-
COC(=O)c1ccc(-c2nc(CN3CCCN(C(=O)c4ccco4)CC3)c(C)o2)cc1	-	-	-	-	-	-
